Screening results: PubChem BioAssay, National Center for Advancing Translational Sciences (NCATS)
GBA activity = human lysosomal glucosylceramidase modulation; Potency, µM; purified enzyme, resorufin glucoside fluorescence (screen aimed at inhibitors), 20 min; 1.1% of 48,000 active; P04062; in the data active means potency below about 15 µM; inconclusive means mostly about 16 µM to 33 µM;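 further: potency means the concentration at half of the fitted maximal effect; the screen sought inhibitors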
Target sequence (P04062 whole entry, looked up): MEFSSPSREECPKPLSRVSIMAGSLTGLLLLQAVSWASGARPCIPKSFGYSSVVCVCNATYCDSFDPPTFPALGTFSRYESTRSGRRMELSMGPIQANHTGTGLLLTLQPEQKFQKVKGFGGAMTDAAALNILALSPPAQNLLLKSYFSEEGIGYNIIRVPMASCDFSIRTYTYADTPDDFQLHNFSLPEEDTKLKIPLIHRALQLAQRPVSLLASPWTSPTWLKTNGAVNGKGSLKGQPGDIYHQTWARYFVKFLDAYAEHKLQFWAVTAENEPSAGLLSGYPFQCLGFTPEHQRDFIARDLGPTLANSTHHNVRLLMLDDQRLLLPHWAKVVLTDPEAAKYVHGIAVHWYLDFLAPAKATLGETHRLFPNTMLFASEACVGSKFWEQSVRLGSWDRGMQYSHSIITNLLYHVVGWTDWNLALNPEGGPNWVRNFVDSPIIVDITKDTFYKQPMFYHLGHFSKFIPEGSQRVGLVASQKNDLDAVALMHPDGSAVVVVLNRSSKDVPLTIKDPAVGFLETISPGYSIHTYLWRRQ
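Compounds titrated against 0.2 nM normal enzyme, 30 uM resorufin beta-D-glucopyranoside substrate, citrate/phosphate buffer with taurocholate and tween-20, pH 5.9. Reaction ran 20 min at room temperature; fluorescence (Ex 548/Em 600) gave AC50.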
HBB splice mod = hemoglobin beta splicing modulation; 0.06% of 65,000 active; Potency, µM (titrated, usually from 46.1 µM), inactives show top-dose activation, hits mostly activators; HBB splicing reporter cell assay, activation; EGFP reporter with mutant IVS2-654 intron; response scale: normalised to 500 nM splice-correcting PNA; further: potency means the concentration at half of the fitted maximal effect; 0% is about no effect
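HeLa cells stably expressing EGFP interrupted by mutant beta-globin intron 2 (IVS2-654), 500/well in 2% FCS. Treated with compound for 2 days at 37C. Splicing correction scored as total well GFP intensity (488 nm excitation, 500-520 nm emission); 500 nM antisense PNA served as control.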
Bst PK mod = modulators of Bacillus stearothermophilus pyruvate kinase; purified pyruvate kinase, luminescence ATP production; ribose 5-phosphate activator present at AC10; Potency, µM; 1.2% of 51,000 active; in the data active means potency below about 11 µM; inconclusive means mostly about 12 µM to 25 µM;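 the screen sought inhibitors and activators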;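 further: potency means the concentration at half of the fitted maximal effect; scaled between full activation by ribose 5 phosphate and full inhibition by luteolin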
Epigenetic mod = derepresses silenced GFP locus in mouse C127i cells; mouse C127i GFP locus derepression, cytometry, 30 h; 0.09% of 68,000 active; Potency, µM (series often up to 46.1 µM), without a hit: at the top dose GFP derepression (activation); AID 597; further: % of control where 0% means no effect
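Read-out is the number of GFP-positive cells, scored as fluorescent objects 20 to 120 um wide, reflecting derepression of a silenced CMV-GFP reporter in murine C127i cells after 30 h compound exposure at 37 C.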
UbGFP stabilizer = ubiquitin-GFP accumulation via proteasome inhibition. Ubiquitin-GFP reporter cells, proteasome inhibition, GFP fluorescence; response scale: untreated = 0%, 10 µM MG-132 = 100%. Potency, µM (doses to about 45.9 µM), without a hit: top-dose activation (GFP accumulation), hits mostly activators. 67,000 tested, under 10 active; active means well fitted activation curve with a large enough effect, not every such curve was filed as active; inconclusive means small, poorly fitted or top-dose-only effect, or another doubt; inactive means no such curve, though single readings can be large or run the other way; further: potency means the concentration at half of the fitted maximal effect
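Proteasome block read as GFP accumulation: ubiquitin(G76V)-GFP U2OS cells exposed to compound (2.9 nM–46 uM) for 4 hr at 37 C. Normalization used untreated cells as 0% and 10 uM MG-132 as 100%; concentration-response curves fitted.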
Luciferase inh = firefly luciferase inhibition | 2.2% of 72,000 active | purified firefly luciferase, luminescence, 8 min | Potency, µM (titrated, usually from 57.1 µM), inactives show top-dose activity change, negative = inhibition, usual class: inhibitors; further: potency means the concentration at half of the fitted maximal effect; on the % scale 0 is the no-effect control and ±100 the full control effect; nearly all actives have a fitted effect of over 40% in size
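Substrate buffer containing 10 uM ATP (pH 7.2 imidazole, Mg2+, KCl, detergent, BSA) is dispensed, compound pinned in, then luciferase/luciferin detector mix added. After 8 min at ambient temperature, light output is measured.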
Starred values were filed as active, the others as inactive; [ ] = remark or other dose. A selection: hits, their analogues and other compounds. The true share with any hit is near 3.3%. Unless noted, the call rests on the fitted dose curve; in most records, active means well fitted curve in the direction sought with a large enough effect; inconclusive means small, poorly fitted or top-dose-only effect, or another doubt; inactive means no such curve, though single readings can be large; an effect the other way counts as inactive or inconclusive.

Screening COc1cnn(-c2ccccc2)c(=O)c1N(C)C returned GBA activity >77, HBB splice mod -1%, Bst PK mod >57, Epigenetic mod -3%, UbGFP stabilizer 1% and Luciferase inh -1%.
For CCNc1ncc2nc(-c3ccc(Cl)cc3)c(=O)n(C3CC3)c2n1 the results were HBB splice mod 0%, Epigenetic mod -3%[9.22 µM], UbGFP stabilizer 2% and Luciferase inh 0%[11.4 µM].
Screening O=C(CC1Oc2ccccc2NC1=O)NCc1ccccc1 (stereo not given) returned HBB splice mod -1%, Epigenetic mod -4%, UbGFP stabilizer 18% and Luciferase inh 0%.
COC(=O)NC(c1cccc(F)c1)[C@]1(C(C)=O)CCCC1=O (stereo not given in full) was read as HBB splice mod 1%[9.22 µM].
Screening CCn1nc(NC(=O)c2cccnc2)c2cc3cccc(C)c3nc21 returned GBA activity >77, HBB splice mod -1%, Bst PK mod >57, Epigenetic mod 0%, UbGFP stabilizer -8% and Luciferase inh 2%.
For Clc1ccc(Nc2ncnc3c2cnn3-c2ccccc2)cc1 the results were HBB splice mod 0%, UbGFP stabilizer -2% and Luciferase inh inconclusive.
Cc1ccc(C2=N/C(=C/N3CCOCC3)C(=O)O2)cc1 was read as GBA activity >77, HBB splice mod 0%, Epigenetic mod 0%, UbGFP stabilizer 3% and Luciferase inh 20µM*.
Screening O=C(Nc1ccc2nc(-c3cccnc3)[nH]c2c1)c1ccco1 returned HBB splice mod 0%, Epigenetic mod 2%, UbGFP stabilizer 9% and Luciferase inh 16µM*.
`CC(C)[C@@H]1NC(=O)[C@H](CCCCN)NC(=O)[C@H](Cc2c[nH]c3ccccc23)NC(=O)[C@H](Cc2ccc(O)cc2)NC(=O)[C@H](C)N(C)C(=O)[C@H](Cc2ccccc2)NC1=O` gave HBB splice mod 2%, Epigenetic mod -2%, UbGFP stabilizer 2% and Luciferase inh 0%.
For Cc1nn2cc(-c3ccc(N)cc3)nc2s1 the results were GBA activity >77, Epigenetic mod 1%, UbGFP stabilizer 4% and Luciferase inh inconclusive.
Screening CCN1C(=S)SC(=O)C1=C1C=C(C)N(CCO)C(C)=C1 returned GBA activity >77, HBB splice mod 5%, Epigenetic mod -2%, UbGFP stabilizer -6% and Luciferase inh inconclusive.
`O[C@@](CCN1CCCCC1)(c1ccccc1)C1CCCCC1` gave HBB splice mod 1%[20.6 µM], Epigenetic mod 2%[20.6 µM], UbGFP stabilizer 9%[20.5 µM] and Luciferase inh -3%[25.5 µM].
NC(=O)c1ccc(-c2ncc(-c3ccccc3)o2)cc1 was read as GBA activity >77, HBB splice mod -1%, Bst PK mod 4*, Epigenetic mod 0%, UbGFP stabilizer -20% and Luciferase inh 13µM*.
CCCC(=O)N(C)c1nnc(-c2ccc(OC)cc2)s1 was read as GBA activity >77, Bst PK mod inactive, Epigenetic mod 3%, UbGFP stabilizer -3% and Luciferase inh 16µM*.
Screening CCCCCCCC/C=C\CCCCCCCC(=O)N(CCO)CCO returned HBB splice mod 0%.
COC(=O)c1cccc(NC(=O)c2ccc(S(=O)(=O)N3CCN(C)CC3)cc2)c1 was read as GBA activity inconclusive, Bst PK mod >57, Epigenetic mod 0%, UbGFP stabilizer 6% and Luciferase inh -1%.
Screening N[C@@](C(=O)O)(c1ccc(P(=O)(O)O)cc1)C1CC1 returned Epigenetic mod -1%, UbGFP stabilizer 8% and Luciferase inh -1%.
COc1ccc2cc3cc(C(=O)NCCN4CCc5ccccc5C4)oc3nc2c1 was read as GBA activity >77, HBB splice mod 0%, Bst PK mod 0.76*, Epigenetic mod 3%, UbGFP stabilizer 0% and Luciferase inh -1%.
`Clc1ccccc1-c1nc(-c2ccncc2)no1` gave HBB splice mod 3%[9.22 µM], Epigenetic mod 7%[9.22 µM], UbGFP stabilizer 5%[9.17 µM] and Luciferase inh -24%[11.4 µM].
For CN(C)CCN(Cc1ccccc1)S(=O)(=O)c1cccc2cccnc12 the results were HBB splice mod 0%, UbGFP stabilizer -4% and Luciferase inh 2%.
`CCOc1ncccc1C(=O)OCC(=O)c1cc(C)n(Cc2ccco2)c1C` gave GBA activity >77, HBB splice mod 0%[57.5 µM], Bst PK mod inconclusive, Epigenetic mod 0%, UbGFP stabilizer 0% and Luciferase inh 13µM*.
Screening CO[C@@H]1COC(=O)[C@H](COCc2ccccc2)NC(=O)C/C=C\[C@@H](C)[C@H](OC)COC(=O)[C@H](COCc2ccccc2)NC(=O)C/C=C\[C@H]1C returned HBB splice mod 1%[9.22 µM] and Luciferase inh 0%[11.4 µM].
O=C1C=C[C@@H](O)[C@@H]2[C@H]3C(=O)N(c4ccc(F)cc4F)C(=O)[C@@H]3CC[C@@H]12 was read as HBB splice mod 1%[9.22 µM] and Luciferase inh 1%[11.4 µM].
`COCc1cc(=O)n2c(-c3ccc(C)cc3)n[nH]c2n1` gave HBB splice mod 1%, UbGFP stabilizer -4% and Luciferase inh 13µM*.
`Cc1cc(Nc2ccc(N=Nc3ccc(O)c4ncccc34)cc2)nc(C)n1` gave HBB splice mod 3%[9.22 µM], Epigenetic mod 2%[9.22 µM], UbGFP stabilizer -4%[9.17 µM] and Luciferase inh -2%[11.4 µM].
Screening COc1cccc(-c2cc(C(=O)N3CCCc4ccccc43)no2)c1 returned GBA activity >77, HBB splice mod 2%, Epigenetic mod 4%, UbGFP stabilizer 2% and Luciferase inh -23%.
`COc1ccc(C2=NOC(C(=O)N3CCCc4ccccc43)C2)cc1` (stereo not given) gave GBA activity >77, HBB splice mod 0%, Epigenetic mod 6%, UbGFP stabilizer 0% and Luciferase inh 16µM*.
For CCCC(=O)Nc1ccc(-c2nc3cc(C)ccc3o2)cc1 the results were GBA activity >77, HBB splice mod -2%, Bst PK mod 5.3*, Epigenetic mod 2%, UbGFP stabilizer 4% and Luciferase inh 4µM*.
CCOC(=O)c1c(NC(=O)c2ccoc2C)sc2c1CCC2 was read as GBA activity inconclusive, HBB splice mod 1%, Bst PK mod >57, Epigenetic mod 3%, UbGFP stabilizer inconclusive and Luciferase inh 4%.
For O=C(Nc1ccc(NC(=O)C2CC2)nc1)c1ccccn1 the results were GBA activity >77, Bst PK mod inactive, Epigenetic mod 3%, UbGFP stabilizer -1% and Luciferase inh 20µM*.
